# Values joined by “and” are separate entries in the source; they are usually repeats but may differ in a detail not shown here. Equal values may be shown once. Records with an inconclusive call do not appear. Some structures have more than one record in an assay (separate samples or runs), and their calls can disagree. Active and inactive are the calls of the source. Unless noted, the call rests on the fitted dose curve; in most records, active means well fitted curve in the direction sought with a large enough effect; inconclusive means small, poorly fitted or top-dose-only effect, or another doubt; inactive means no such curve, though single readings can be large; an effect the other way counts as inactive or inconclusive.
# Assays:
# [1] = target: Lysosomal acid glucosylceramidase (Homo sapiens) (UniProt P04062); experiment: Glucocerebrosidase-p2 (AID 348; in the data active means potency below about 10 µM; further: potency means the concentration at half of the fitted maximal effect); conditions: purified GBA, blue fluorogenic substrate, 40 min
# Sequence of Lysosomal acid glucosylceramidase (Homo sapiens) (P04062 whole entry, looked up): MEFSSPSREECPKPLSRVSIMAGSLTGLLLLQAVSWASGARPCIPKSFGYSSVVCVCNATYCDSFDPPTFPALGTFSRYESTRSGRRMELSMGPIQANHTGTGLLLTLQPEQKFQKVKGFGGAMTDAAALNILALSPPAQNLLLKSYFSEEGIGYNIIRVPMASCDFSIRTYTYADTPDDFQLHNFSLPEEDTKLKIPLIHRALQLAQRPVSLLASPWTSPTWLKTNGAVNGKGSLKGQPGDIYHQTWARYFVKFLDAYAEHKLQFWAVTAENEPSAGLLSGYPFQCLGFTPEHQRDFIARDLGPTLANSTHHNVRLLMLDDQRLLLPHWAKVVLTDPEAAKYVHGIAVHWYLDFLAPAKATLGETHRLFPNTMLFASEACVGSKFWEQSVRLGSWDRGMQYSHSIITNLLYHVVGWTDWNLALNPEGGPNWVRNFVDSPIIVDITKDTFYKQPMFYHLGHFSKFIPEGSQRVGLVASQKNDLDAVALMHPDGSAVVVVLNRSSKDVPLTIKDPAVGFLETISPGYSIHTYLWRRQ
# In short: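 Compounds titrated from 0.6 nM upwards against 0.2 nM enzyme in pH 5.9 citric acid/KH2PO4, taurocholate, tween-20; blue fluorogenic substrate 80 uM, 40 min room temperature, stopped and read Ex 365/Em 440 for AC50.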
# [2] = AP1 Signaling Pathway (AID 357; active means well fitted curve in either direction with a large enough effect, not every such curve was filed as active;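 further: ME-180 reporter cells stimulated with EGF at its EC50 level; on the % scale 0 is the no-effect control and ±100 the full control effect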)
# In short: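 Cells are seeded overnight, exposed to compound titrations and an EC50 level of EGF for 5 hours at 37 °C, then loaded with CCF4 dye for 2.5 hours. Beta-lactamase activity under the AP-1 element is read as a blue/green ratio.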
# [3] = NFAT Signaling Pathway (AID 444; active means well fitted curve in either direction with a large enough effect, not every such curve was filed as active;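 further: carbachol stimulus at about its EC50 of 1 µM final; on the % scale 0 is the no-effect control and ±100 the full control effect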); conditions: Jurkat NFAT-bla M1, carbachol, beta-lactamase ratio, 5 h; at 7.69 µM (top of the series)
# In short: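 Jurkat cells carrying an NFAT-driven β-lactamase reporter and co-transfected muscarinic M1 receptor were treated with compound plus carbachol (1 uM final, an EC50 level) for 5 h at 37 °C. CCF4 loading followed for 1 h at RT; 460/530 nm ratio gave %activity.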
# [4] = Stat Signaling Pathway (AID 446; active means well fitted curve in either direction with a large enough effect, not every such curve was filed as active;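 further: ME-180 cervical cancer cells given 40 pM IL-6 alongside compound; SIE-controlled beta-lactamase reporter measured as 460/530 nm FRET emission ratio; on the % scale 0 is the no-effect control and ±100 the full control effect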)
# In short: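 Screening format detects activators and inhibitors alike: ME-180 SIE-bla cells stimulated at 40 pM IL-6 for 5 hrs with compound, then dual-emission beta-lactamase read at 405 nm excitation.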
# [5] = target: Glucocorticoid receptor (Homo sapiens) (UniProt P04150); experiment: GR-GFP Redistribution (AID 450;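 active means compounds whose dose series gives a full or clear partial fitted curve of increased nuclear translocation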; further: potency means the concentration at half of the fitted maximal effect); conditions: U2OS GR-GFP nuclear translocation, laser cytometry, 2 h
# Sequence of Glucocorticoid receptor (Homo sapiens) (P04150 whole entry, looked up, the tested form may be a part): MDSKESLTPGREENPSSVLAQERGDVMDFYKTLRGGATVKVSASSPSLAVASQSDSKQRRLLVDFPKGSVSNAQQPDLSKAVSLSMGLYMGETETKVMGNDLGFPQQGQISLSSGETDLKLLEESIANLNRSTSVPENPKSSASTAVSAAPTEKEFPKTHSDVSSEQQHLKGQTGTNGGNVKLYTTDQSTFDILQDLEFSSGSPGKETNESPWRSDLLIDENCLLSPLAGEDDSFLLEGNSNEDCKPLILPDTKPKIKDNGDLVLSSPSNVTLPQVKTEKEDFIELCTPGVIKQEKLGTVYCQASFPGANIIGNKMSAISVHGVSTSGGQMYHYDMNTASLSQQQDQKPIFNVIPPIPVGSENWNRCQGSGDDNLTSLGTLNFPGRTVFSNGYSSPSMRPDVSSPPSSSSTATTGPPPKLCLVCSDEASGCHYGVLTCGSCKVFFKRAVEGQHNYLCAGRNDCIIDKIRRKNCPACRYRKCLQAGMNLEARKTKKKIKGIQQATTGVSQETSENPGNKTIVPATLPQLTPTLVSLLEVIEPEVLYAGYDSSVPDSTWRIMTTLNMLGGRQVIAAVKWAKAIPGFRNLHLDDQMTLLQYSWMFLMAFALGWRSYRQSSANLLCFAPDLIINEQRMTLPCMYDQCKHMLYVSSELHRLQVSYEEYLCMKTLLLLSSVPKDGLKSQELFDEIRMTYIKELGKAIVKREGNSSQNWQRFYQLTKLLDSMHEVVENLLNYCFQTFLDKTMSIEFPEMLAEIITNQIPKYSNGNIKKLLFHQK
# [6] = target: Glucocorticoid receptor (Homo sapiens) (UniProt P04150); experiment: GR-EFC Redistribution (AID 451; calls by dose curve; further: potency means the concentration at half of the fitted maximal effect); conditions: CHO-K1 GR-EFC translocation, beta-gal luminescence, 2 h
# In short: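 CHO-K1 cells stably expressing nuclear-localized β-gal enzyme acceptor and GR fused C-terminally to the enzyme donor fragment; ligand-driven nuclear translocation restores β-gal by complementation. Compounds titrated up to 46 uM final, 2 h at 37 °C; luminescence read.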
# [7] = target: Mitogen-activated protein kinase 10 (Mus musculus) (UniProt Q61831); experiment: JNK3 AlphaScreen Assay (AID 530; active means well fitted curve in either direction with a large enough effect, not every such curve was filed as active;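 further: kinase came from lysate of stimulated human HepG2 cells; signal reports phosphorylation of biotinylated GST-cJun 1-79 at Ser73 with 10 µM ATP; on the % scale 0 is the no-effect control and ±100 the full control effect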)
# In short: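 Inhibitors reduce antibody binding to phosphorylated biotin-cJun, lowering AlphaScreen luminescence. Lysates from HepG2 cells pre-activated by IL-1beta plus TNF-alpha supplied JNK3; compounds were titrated.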
# [8] = target: 3',5'-cyclic-AMP phosphodiesterase 4B (Homo sapiens) (UniProt Q07343); experiment: qHTS Assay for Inhibitors of PDE-IV (AID 607; active means well fitted activation curve with a large enough effect in the main read-out, with a control signal flat, not every such curve was filed as active; further: % of control where 0% means no effect)
# Sequence of 3',5'-cyclic-AMP phosphodiesterase 4B (Homo sapiens) (Q07343 whole entry, looked up): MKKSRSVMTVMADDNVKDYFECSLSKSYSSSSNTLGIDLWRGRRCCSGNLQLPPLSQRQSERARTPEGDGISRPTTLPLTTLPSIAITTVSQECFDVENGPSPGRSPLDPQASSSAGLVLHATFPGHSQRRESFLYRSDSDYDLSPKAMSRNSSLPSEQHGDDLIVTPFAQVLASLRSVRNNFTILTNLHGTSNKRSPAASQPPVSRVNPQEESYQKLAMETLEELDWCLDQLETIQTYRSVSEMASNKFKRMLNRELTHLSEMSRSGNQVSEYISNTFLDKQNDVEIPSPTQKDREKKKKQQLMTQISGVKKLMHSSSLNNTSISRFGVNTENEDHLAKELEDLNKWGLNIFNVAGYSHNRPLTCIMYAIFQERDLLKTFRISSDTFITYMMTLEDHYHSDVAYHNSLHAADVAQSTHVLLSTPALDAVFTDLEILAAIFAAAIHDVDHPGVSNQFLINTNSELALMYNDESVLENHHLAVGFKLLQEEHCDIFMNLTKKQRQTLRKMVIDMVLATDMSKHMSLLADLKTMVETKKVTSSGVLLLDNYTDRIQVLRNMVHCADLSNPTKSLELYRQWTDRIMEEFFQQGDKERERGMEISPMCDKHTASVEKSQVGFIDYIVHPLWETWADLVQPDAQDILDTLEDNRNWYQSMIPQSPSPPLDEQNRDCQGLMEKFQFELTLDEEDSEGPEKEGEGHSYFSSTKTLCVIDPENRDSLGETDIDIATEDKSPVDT
# In short: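 The readout is membrane depolarisation from a cAMP-sensing CNG channel, detected with a potential dye at ex 535/em 590. Cells were HEK293-derived (endogenous PDE-IV) at 1000 cells/well, titrated up to 22.9 uM final.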
# [9] = target: Cytochrome P450 3A4 (Homo sapiens) (UniProt P08684); experiment: qHTS Assay for Activators of Cytochrome P450 3A4 (AID 885); further: nearly all actives have a fitted effect of over 65% in size; further: potency means the concentration at half of the fitted maximal effect
# Sequence of Cytochrome P450 3A4 (Homo sapiens) (P08684 whole entry, looked up): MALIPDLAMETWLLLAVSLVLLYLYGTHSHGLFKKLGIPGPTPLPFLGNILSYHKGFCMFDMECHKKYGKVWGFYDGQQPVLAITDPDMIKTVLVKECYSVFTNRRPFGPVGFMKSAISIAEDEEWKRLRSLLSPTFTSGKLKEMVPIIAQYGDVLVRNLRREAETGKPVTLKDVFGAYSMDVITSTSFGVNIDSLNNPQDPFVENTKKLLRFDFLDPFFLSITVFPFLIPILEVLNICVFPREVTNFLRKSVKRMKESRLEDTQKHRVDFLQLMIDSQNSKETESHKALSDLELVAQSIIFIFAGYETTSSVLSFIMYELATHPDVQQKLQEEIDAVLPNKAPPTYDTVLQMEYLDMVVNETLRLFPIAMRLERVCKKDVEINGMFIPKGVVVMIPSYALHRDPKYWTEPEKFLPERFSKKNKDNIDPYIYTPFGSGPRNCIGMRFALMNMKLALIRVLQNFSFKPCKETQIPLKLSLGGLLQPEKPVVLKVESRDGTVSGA
# In short: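 Steps: enzyme/substrate mix dispensed; compound added, 10 min RT; NADPH regeneration solution added, 60 min RT; luciferin detection buffer stops reaction; 20 min later luminescence measured.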
# [10] = qHTS Assay for Lipid Storage Modulators (AID 1519; calls by dose curve; further: potency means the concentration at half of the fitted maximal effect); conditions: Drosophila S3 cells, BODIPY lipid droplet/cell ratio, laser cytometry, cells loaded with oleic acid; for activity change, negative = inhibition: at 57.5 µM (top of the series)
# In short: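 Cells seeded at 5,000 per well were treated with compounds over a concentration series and loaded with oleic acid (400 uM, as added). Lipid droplet fluorescence (488 nm excitation, 500-530 nm channel) was read by laser-scanning cytometry and normalized to 20 uM Triacsin C.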
# [11] = target: Cytochrome P450 3A4 (Homo sapiens) (UniProt P08684); experiment: qHTS Assay for Inhibitors and Substrates of Cytochrome P450 3A4 (AID 884); further: nearly all actives have a fitted effect of over 50% in size; further: potency means the concentration at half of the fitted maximal effect
# In short: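 20 nM human CYP3A4 with 25 uM Luciferin-PPXE (at KM) in 200 mM KPO4, preincubated 10 min with compound; NADPH regeneration started a 60 min RT reaction. Luciferin detected by luminescence, normalized to 57 uM ketoconazole as full inhibition.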
# [12] = Confirmation and Secondary Assay for Modulators of Hemoglobin Beta Chain Splicing at IVS2 705 locus (AID 930);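 further: HeLa cells stably expressing the EGFP-705 splicing reporter; GFP fluorescence per well restored by corrected splicing of the IVS2-705 intron in EGFP; % of control where 0% means no effect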
# In short: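 Fluorescence gain (488 nm laser, 500-520 nm PMT) reflects restored correct splicing of a mutant IVS2-705 intron inside EGFP in stably transfected HeLa cells after 2-day compound treatment.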
# [13] = Confirmation and Secondary Assay for Modulators of Hemoglobin Beta Chain Splicing at IVS2 654 locus (AID 910);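 further: per-well total GFP intensity by laser scanning cytometry after 2-day treatment; % of control where 0% means no effect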
# In short: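 HeLa cells stably carrying EGFP interrupted by mutant beta-globin IVS2-654 intron (CMV-driven) were treated with compound for 2 days at 37C; corrected splicing was scored as total peak GFP intensity per well (488 nm excitation, 500-520 nm emission).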
# [14] = target: Voltage-gated inwardly rectifying potassium channel KCNH2 (Homo sapiens) (UniProt Q12809); experiment: qHTS Assay for Small Molecule Inhibitors of the Human hERG Channel Activity (AID 588834);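 further: top concentration of the series differs between compounds; on the % scale 0 is the no-effect control and ±100 the full control effect; lower thallium flux fluorescence means stronger hERG block; nearly all actives have a fitted effect of over 50% in size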
# In short: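 Measured: FluxOR fluorescence after thallium stimulation in U2OS cells transduced with hERG by baculovirus. Compounds pre-incubated around 10 min; medium Opti-MEM with 2% FCS. AC50 from Hill equation.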
# [15] = target: Cytochrome P450 1A2 (Homo sapiens) (UniProt P05177); experiment: p450-cyp1a2 (AID 410; calls by dose curve;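 further: -100% = full effect of reference inhibitor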)
# Sequence of Cytochrome P450 1A2 (Homo sapiens) (P05177 whole entry, looked up): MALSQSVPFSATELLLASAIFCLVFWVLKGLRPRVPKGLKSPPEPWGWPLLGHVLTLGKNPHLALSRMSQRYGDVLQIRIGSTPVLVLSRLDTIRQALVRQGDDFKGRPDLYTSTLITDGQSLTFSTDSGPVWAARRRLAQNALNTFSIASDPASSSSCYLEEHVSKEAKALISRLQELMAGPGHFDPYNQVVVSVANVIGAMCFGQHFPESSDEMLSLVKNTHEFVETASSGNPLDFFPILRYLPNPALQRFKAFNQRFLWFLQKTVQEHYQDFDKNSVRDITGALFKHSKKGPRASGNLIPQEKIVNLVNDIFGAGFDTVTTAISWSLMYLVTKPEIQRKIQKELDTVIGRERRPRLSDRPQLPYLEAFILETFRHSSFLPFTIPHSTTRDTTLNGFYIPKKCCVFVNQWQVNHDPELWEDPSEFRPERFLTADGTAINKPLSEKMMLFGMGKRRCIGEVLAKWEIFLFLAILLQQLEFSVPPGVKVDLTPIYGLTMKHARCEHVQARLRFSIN
# In short: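 Luminescent readout of luciferin formed from Luciferin-ME by human CYP1A2; data normalized against complete inhibition by 57 uM furafylline. Enzyme 20nM, substrate 100uM at Km, 100mM KPO4 buffer, 60 min reaction at room temperature.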
# [16] = target: Ubiquitin carboxyl-terminal hydrolase 1 (Homo sapiens) (UniProt O94782); experiment: Inhibitors of USP1/UAF1: Pilot qHTS (AID 504865);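 further: rhodamine fluorescence freed from ubiquitin-rhodamine substrate followed over time; top concentration of the series differs between compounds; on the % scale 0 is the no-effect control and ±100 the full control effect; nearly all actives have a fitted effect of over 35% in size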
# Sequence of Ubiquitin carboxyl-terminal hydrolase 1 (Homo sapiens) (O94782 whole entry, looked up): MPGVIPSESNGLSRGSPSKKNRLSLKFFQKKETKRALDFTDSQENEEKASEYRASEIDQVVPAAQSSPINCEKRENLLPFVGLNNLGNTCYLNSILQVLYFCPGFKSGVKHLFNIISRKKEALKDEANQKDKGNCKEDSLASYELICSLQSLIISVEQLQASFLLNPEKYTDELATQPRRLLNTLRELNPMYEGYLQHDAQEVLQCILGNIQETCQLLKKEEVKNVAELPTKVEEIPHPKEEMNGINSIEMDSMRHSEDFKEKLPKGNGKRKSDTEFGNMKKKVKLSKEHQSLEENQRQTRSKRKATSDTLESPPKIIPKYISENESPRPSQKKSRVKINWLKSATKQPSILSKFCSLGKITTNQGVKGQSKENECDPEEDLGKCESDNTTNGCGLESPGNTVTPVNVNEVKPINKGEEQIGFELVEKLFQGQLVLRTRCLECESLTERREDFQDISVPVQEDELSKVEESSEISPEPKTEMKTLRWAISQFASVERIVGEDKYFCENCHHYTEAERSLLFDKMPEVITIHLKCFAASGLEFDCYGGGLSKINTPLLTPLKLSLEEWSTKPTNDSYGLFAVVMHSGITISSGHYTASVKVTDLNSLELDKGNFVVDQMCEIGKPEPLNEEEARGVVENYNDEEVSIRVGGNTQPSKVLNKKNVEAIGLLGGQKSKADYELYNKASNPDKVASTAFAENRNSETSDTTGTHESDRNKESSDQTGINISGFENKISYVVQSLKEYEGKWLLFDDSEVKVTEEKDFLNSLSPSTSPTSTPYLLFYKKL
# In short: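 Kinetic fluorescence assay: 1nM USP1/UAF1, 15 min compound preincubation, then 150nM Ub-Rho; 480/540 nm.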
# [17] = target: DNA repair nuclease/redox regulator APEX1 (Homo sapiens) (UniProt P27695); experiment: qHTS Validation Assay for Inhibitors of the Human Apurinic/apyrimidinic Endonuclease 1 (APE1) (AID 1705)
# Sequence of DNA repair nuclease/redox regulator APEX1 (Homo sapiens) (P27695 whole entry, looked up): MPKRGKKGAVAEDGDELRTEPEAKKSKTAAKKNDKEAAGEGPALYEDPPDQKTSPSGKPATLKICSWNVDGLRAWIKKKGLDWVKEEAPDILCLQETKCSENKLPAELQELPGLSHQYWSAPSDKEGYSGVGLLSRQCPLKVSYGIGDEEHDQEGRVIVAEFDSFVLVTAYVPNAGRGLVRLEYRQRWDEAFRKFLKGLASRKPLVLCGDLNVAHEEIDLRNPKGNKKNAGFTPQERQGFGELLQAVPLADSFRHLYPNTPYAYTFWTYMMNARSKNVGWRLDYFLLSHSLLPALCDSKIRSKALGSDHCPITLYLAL
# In short: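 Endonuclease activity of human APE1 is followed as dequenching when the enzyme incises a tetrahydrofuran abasic site in a short duplex labelled 5'-TAMRA/3'-BHQ-2 (50 nM final), after 15 min enzyme–compound preincubation at room temperature.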
# [18] = target: ATP-dependent DNA helicase Q1 (Homo sapiens) (UniProt P46063); experiment: qHTS Validation Assay for Inhibitors of RecQ-Like Dna Helicase 1 (RECQ1) (AID 2353);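 further: plate controls were DMSO vehicle for no effect and enzyme-free control for full effect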
# Sequence of ATP-dependent DNA helicase Q1 (Homo sapiens) (P46063 whole entry, looked up): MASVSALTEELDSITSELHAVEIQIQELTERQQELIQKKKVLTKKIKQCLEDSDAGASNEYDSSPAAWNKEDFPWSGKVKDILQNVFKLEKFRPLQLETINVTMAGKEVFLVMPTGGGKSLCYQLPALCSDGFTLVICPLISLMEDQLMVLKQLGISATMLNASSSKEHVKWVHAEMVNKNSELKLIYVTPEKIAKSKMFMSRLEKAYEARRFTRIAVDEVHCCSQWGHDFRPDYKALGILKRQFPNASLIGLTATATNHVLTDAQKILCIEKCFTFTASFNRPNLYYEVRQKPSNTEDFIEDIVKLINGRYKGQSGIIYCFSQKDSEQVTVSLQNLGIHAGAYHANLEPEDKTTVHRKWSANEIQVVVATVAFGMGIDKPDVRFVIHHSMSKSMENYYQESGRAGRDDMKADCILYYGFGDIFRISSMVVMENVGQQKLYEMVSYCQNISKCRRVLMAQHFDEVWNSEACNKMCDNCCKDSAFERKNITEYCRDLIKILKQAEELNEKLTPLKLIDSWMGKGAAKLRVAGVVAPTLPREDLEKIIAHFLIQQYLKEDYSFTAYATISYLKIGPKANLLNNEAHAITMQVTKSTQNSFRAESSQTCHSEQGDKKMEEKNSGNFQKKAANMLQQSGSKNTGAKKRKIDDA
# In short: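 50 nM RECQ1T1 preincubated 15 min with compound in Tris pH 8.0 buffer with MgCl2, DTT, Tween-20 and 2.5 ug/ml poly(dI-dC); started with 200 nM TAMRA/BHQ-2 forked duplex and 2 mM ATP. Unwinding read as fluorescence (525/598 nm), two reads 2 h apart.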
# [19] = measured here: cell count channel max response
# [20] = measured here: lipid channel max response
smiles,measurement,setting,value
Cc1nc2cnc(N3CCNCC3)nc2n(C)c1=O,Potency,[1],> 11.4 µM (inactive)
same,outcome,[2],inactive
same,"activity change, negative = inhibition",[3],5.09% (inactive)
same,outcome,[4],inactive
same,Potency,[5],> 9.22 µM (inactive)
same,Potency,[6],> 46 µM (inactive)
same,outcome,[7],inactive
same,Potency,[8],inactive
same,Potency,[9],inactive
same,"activity change, negative = inhibition",[10],5.19% (inactive)
same,max response,[10]; [19],18.7%
same,max response,[10]; [20],25.8%
ClC(Cl)=C(c1ccc(Cl)cc1)c1ccc(Cl)cc1,Potency,[11],inactive and 7.94 µM (active)
same,Potency,[9],inactive
same,Potency,[12],inactive
same,"activity change, negative = inhibition",[10],9.37% (inactive)
same,max response,[10]; [19],14.6%
same,max response,[10]; [20],26.1%
CN1CC[C@@]2(CCCN(C(=O)c3ccco3)C2)C1,Potency,[1],> 11.4 µM (inactive)
same,outcome,[2],inactive
same,"activity change, negative = inhibition",[3],-15.5% (inactive)
same,outcome,[4],inactive
same,Potency,[6],> 46 µM (inactive)
same,outcome,[7],inactive
same,Potency,[8],inactive
same,Potency,[9],inactive
same,"activity change, negative = inhibition",[10],5.37% (inactive)
same,max response,[10]; [19],10.7%
same,max response,[10]; [20],19.3%
COP(=S)(OC)Oc1ccc([N+](=O)[O-])cc1,outcome,[7],inactive
same,Potency,[9],inactive
same,Potency,[13],inactive
same,Potency,[12],inactive
same,Potency,[10],22.4 µM (active)
same,max response,[10]; [19],19.5%
same,max response,[10]; [20],-54.1%
same,Potency,[14],inactive
c1ccc(N2CCC3(CCNCC3)CC2)nc1,Potency,[1],> 11.4 µM (inactive)
same,outcome,[2],inactive
same,Potency,[15],inactive
same,Potency,[6],> 46 µM (inactive)
same,outcome,[7],inactive
same,Potency,[8],inactive
same,Potency,[9],inactive
same,"activity change, negative = inhibition",[10],6.81% (inactive)
same,max response,[10]; [19],19.9%
same,max response,[10]; [20],29.9%
c1ccc(N2CCC3(CCNCC3)CC2)cc1,Potency,[1],> 11.4 µM (inactive)
same,outcome,[2],inactive
same,"activity change, negative = inhibition",[3],-12.2% (inactive)
same,outcome,[4],inactive
same,Potency,[6],> 46 µM (inactive)
same,outcome,[7],inactive
same,Potency,[8],inactive
same,"activity change, negative = inhibition",[10],-3.07% (inactive)
same,max response,[10]; [19],-7.04%
same,max response,[10]; [20],-8.78%
O=C(Oc1ccccc1)N1CCC2(CCCN(C(c3ccccc3)c3ccccc3)C2)CC1,Potency,[1],> 11.4 µM (inactive)
same,Potency,[15],inactive
same,Potency,[6],> 46 µM (inactive)
same,outcome,[7],inactive
same,Potency,[8],inactive
same,"activity change, negative = inhibition",[10],6.26% (inactive)
same,max response,[10]; [19],7.72%
same,max response,[10]; [20],16.7%
ClC1=C(Cl)C2(Cl)C3C(Cl)C=CC3C1(Cl)C2(Cl)Cl (centres undefined),Potency,[11],10 µM (active)
same,Potency,[9],inactive
same,Potency,[13],inactive
same,Potency,[12],inactive
same,"activity change, negative = inhibition",[10],4.59% (inactive)
same,max response,[10]; [19],11.3%
same,max response,[10]; [20],18.4%
same,Potency,[16],inactive
CN1CCC23CCCC[C@H]2C1Cc1ccc(O)cc13 (some centres undefined),"activity change, negative = inhibition",[10],0.333% (inactive)
same,max response,[10]; [19],15.7%
same,max response,[10]; [20],15.2%
same,Potency,[17],inactive
same,outcome,[18],inactive
N#Cc1ccc(CN2CCC3(CC2)CCN(C(=O)Oc2ccccc2)CC3)cc1,outcome,[2],inactive
same,Potency,[15],inactive
same,outcome,[4],inactive
same,Potency,[6],> 46 µM (inactive)
same,outcome,[7],inactive
same,Potency,[8],inactive
same,Potency,[11],inactive
same,Potency,[9],15.8 µM (active)
same,"activity change, negative = inhibition",[10],0.91% (inactive)
same,max response,[10]; [19],-4.88%
same,max response,[10]; [20],-1.78%
